# According to PubChem BioAssay (EPA / NIEHS):
# “And” between values parts separate entries of the source, which are not always exact repeats. Equal values may be shown once. Results filed as inconclusive are left out. More than one record can exist for a structure, and the calls need not agree. The source made the active and inactive calls. How the source made its calls, unless noted: active means hit-call score of the fitted dose curve at least 0.9, where 1 is the maximum; inactive means score below 0.9.
# How the values were obtained:
# [1] = biological target: Glucocorticoid receptor (Homo sapiens) (UniProt P04150); experiment: ATG_GR_TRANS: Attagene TRANS-FACTORIAL HepG2 Assay for human Glucocorticoid Receptor (GR) (AID 2282978; active means hit-call score of the fitted dose curve at least 0.9, where 1 is the maximum;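 further: activators score as hits since higher reporter transcript over DMSO is fitted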); conditions: HepG2 Attagene TRANS GR reporter, mRNA transcription
# How it was run: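 HepG2 cells transiently transfected with GAL4-UAS reporter units and exogenous GR-Gal4 chimera, dosed 24 h. Reporter mRNA by RT-PCR, FAM labeling, HpaI digest and capillary electrophoresis; gain-of-signal fit versus DMSO.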
# [2] = biological target: Bile acid receptor (Homo sapiens) (UniProt Q96RI1); experiment: ATG_FXR_TRANS: Attagene TRANS-FACTORIAL HepG2 Assay for Farnesoid X Receptor (FXR) (AID 2282979; active means hit-call score of the fitted dose curve at least 0.9, where 1 is the maximum;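 further: hits raise reporter mRNA above DMSO so AC50 marks FXR activation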); conditions: HepG2 Attagene TRANS FXR-GAL4 reporter transcription
# How it was run: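 Transient transfection of HepG2 with multiplexed GAL4-UAS reporter units; exogenous FXR-GAL4 chimera. Dose 24 h → TriZol RNA → oligo(dT) RT → PCR, 6-FAM primer extension, HpaI cut → CE. Gain vs DMSO.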
# [3] = ATG_M_06_TRANS: Attagene TRANS-FACTORIAL HepG2 Assay for M06 Transcription Factor (Internal Marker) (AID 2282983; active means hit-call score of the fitted dose curve at least 0.9, where 1 is the maximum); conditions: HepG2 Attagene TRANS M06 internal marker reporter
# How it was run: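 Background control endpoint: reporter mRNA from transiently transfected HepG2 after 24 h dosing, detected by RT-PCR with capillary electrophoresis fluorescence. Analysed for gain versus DMSO.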
# [4] = ATG_M_32_TRANS: Attagene TRANS-FACTORIAL HepG2 Assay for M32 Transcription Factor (Internal Marker) (AID 2282984; active means hit-call score of the fitted dose curve at least 0.9, where 1 is the maximum;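 further: transcript level of a background control reporter unit measured by RT-PCR and capillary electrophoresis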); conditions: HepG2 Attagene TRANS M32 internal marker reporter
# How it was run: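 Read-out: fluorescent reporter cDNA fragments resolved by capillary electrophoresis after RT-PCR of total RNA. Transfected HepG2 cells were exposed to chemical for 24 h. Activity scored in the positive direction relative to DMSO.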
# [5] = biological target: Transcriptional activator Myb (Homo sapiens) (UniProt P10242); experiment: ATG_Myb_CIS: Attagene CIS-FACTORIAL HepG2 Assay for human Myeloblastosis (Myb) Proto-Oncogene Transcription Factor (AID 2282986); conditions: HepG2 Attagene CIS-FACTORIAL Myb reporter transcription; actives raise or lower the signal
# How it was run: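 Transiently transfected HepG2 cells carrying a multiplexed cis-promoter reporter set report endogenous Myb activity after 24 h compound exposure. Reporter mRNA is read by RT-PCR with capillary electrophoresis of fluorescent products, fitted bidirectionally against DMSO.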
# [6] = biological target: Nuclear respiratory factor 1 (Homo sapiens) (UniProt Q16656); experiment: ATG_NRF1_CIS: Attagene CIS-FACTORIAL HepG2 Assay for human Nuclear Respiratory Factor 1 (NRF1) Orphan Gene (AID 2282987); conditions: HepG2 NRF1 cis-element reporter, Attagene multiplex; actives raise or lower the signal
# How it was run: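 HepG2 cells transiently transfected with multiple cis-regulated reporter units, exposed 24 h. Reporter mRNAs measured by RT-PCR, fluorescent labelling, HpaI digestion and capillary electrophoresis; bidirectional fitting against DMSO.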
# [7] = ATG_NFI_CIS: Attagene CIS-FACTORIAL HepG2 Assay for human Nuclear Factor I (NFI) (AID 2282989); conditions: HepG2 cis-regulatory reporter, NFI response element transcription; actives raise or lower the signal
# How it was run: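 Endogenous TF activity in HepG2 cells transiently transfected with cis-element-driven multiplexed reporter units, read 24 h after dosing. Reporter mRNA quantified by RT-PCR, 6-FAM labelling, HpaI digestion and capillary electrophoresis; bidirectional fit versus DMSO.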
# [8] = biological target: Myc proto-oncogene protein (Homo sapiens) (UniProt P01106); experiment: ATG_Myc_CIS: Attagene CIS-FACTORIAL HepG2 Assay for human Myelocytomatosis (Myc) Proto-Oncogene Transcription Factor (AID 2282990); conditions: HepG2, Attagene cis-reporter transcription factor activity; actives raise or lower the signal
# How it was run: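 Transiently transfected HepG2 cells bearing cis-promoter reporter units for endogenous transcription factors; 24 h exposure. Reporter mRNA measured by RT-PCR, 6-FAM primer extension, HpaI cut and capillary electrophoresis; bidirectional fit relative to DMSO.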
# [9] = ATG_NF_kB_CIS: Attagene CIS-FACTORIAL HepG2 Assay for human Nuclear Factor Kappa B (NF-kB) (AID 2282991); conditions: HepG2 Attagene cis-factorial NF-kB reporter mRNA; actives raise or lower the signal
# How it was run: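 HepG2 cells transfected with cis-promoter-driven reporter units, so endogenous transcription factor activity is measured. Reporter mRNA quantified 24 h after dosing by RT-PCR and capillary electrophoresis, with bidirectional fitting against DMSO.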
# [10] = ATG_NRF2_ARE_CIS: Attagene CIS-FACTORIAL HepG2 Assay for human Nuclear Factor Erythroid 2 Related Factor 2 (NFR2) response to Antioxidant Response Elements (ARE) (AID 2282992); conditions: HepG2 Attagene ARE/NRF2 reporter, transcription factor activity; actives raise or lower the signal
# How it was run: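 Endogenous transcription factor activity read out as reporter transcript levels (RT-PCR plus capillary electrophoresis, fluorescence) in transiently transfected HepG2 cells. Measured at 24 h after dosing; gain or loss of signal fitted versus DMSO.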
# [11] = ATG_Oct_MLP_CIS: Attagene CIS-FACTORIAL HepG2 Assay for human Octamer-Binding Transcription Factor (Oct) (AID 2282993); conditions: HepG2 Attagene cis-factorial Oct reporter, mRNA; actives raise or lower the signal
# How it was run: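 HepG2 cells transiently transfected with cis-element-driven reporter transcription units (endogenous TF activity); 24 h compound exposure. Reporter mRNA quantified by RT-PCR, 6-FAM labelling, HpaI digestion and capillary electrophoresis; bidirectional fit versus DMSO baseline.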
# [12] = biological target: Cellular tumor antigen p53 (Homo sapiens) (UniProt P04637); experiment: ATG_p53_CIS: Attagene CIS-FACTORIAL HepG2 Assay for human p53 Transcription Factor (AID 2282994); conditions: HepG2 p53 cis-element reporter, Attagene mRNA; actives raise or lower the signal
# How it was run: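 Endogenous p53 activity read in transiently transfected HepG2 from a cis-element-driven reporter transcript after 24 h exposure. RNA reverse-transcribed, PCR-amplified, fluorescently labelled and sized by capillary electrophoresis; gain or loss fitted against DMSO baseline.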
# [13] = BSK_3C_TissueFactor: BioMAP Diversity Plus: 3C Assay for Tissue Factor Biomarker Activity (AID 2282997); conditions: BioMAP 3C HUVEC, tissue factor biomarker readout; actives raise or lower the signal
# How it was run: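 After a 24 h chemical exposure of primary human umbilical vein endothelial cells, Tissue Factor levels were quantified by ELISA.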
# [14] = BSK_3C_uPAR: BioMAP Diversity Plus: 3C Assay for Urokinase-type plasminogen activator receptor (uPAR) Biomarker Activity (AID 2282998); conditions: BioMAP 3C HUVEC, uPAR biomarker ELISA; actives raise or lower the signal
# How it was run: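 Primary human umbilical vein endothelial cells, 3C system; surface uPAR measured by ELISA 24 h after dosing. Cytotoxicity via SRB total protein in parallel cultures; bidirectional fit against DMSO.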
# [15] = BSK_3C_VCAM1: BioMAP Diversity Plus: 3C Assay for Vascular cell adhesion molecule 1 (VCAM1) Biomarker Activity (AID 2282999); conditions: BioMAP 3C HUVEC, VCAM1 ELISA, cytokine-stimulated; actives raise or lower the signal
# How it was run: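 HUVEC primary cells, 24 h compound exposure; VCAM-1 by ELISA; gain/loss of signal fitted bidirectionally vs DMSO baseline.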
# [16] = BSK_4H_Eotaxin3: BioMAP Diversity Plus: 4H Assay for Eotaxin 3 Biomarker Activity (AID 2283000); conditions: primary human endothelial cells (HUVEC); actives raise or lower the signal;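 on outcome: CCL26 protein level quantified by ELISA in parallel with SRB cytotoxicity check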
# How it was run: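 Chemicals were added to human umbilical vein endothelium cultures, and Eotaxin-3 was quantified by ELISA at 24 h. Values were derived by bidirectional fitting with DMSO serving as negative control and activity baseline.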
# [17] = biological target: human Peroxisome Proliferator-activated Receptor alpha (PPARa), PPARA (gene 5465) (UniProt Q07869); experiment: ATG_PPARa_TRANS: Attagene TRANS-FACTORIAL HepG2 Assay for human Peroxisome Proliferator-activated Receptor alpha (PPARa) (AID 2283001; active means hit-call score of the fitted dose curve at least 0.9, where 1 is the maximum)
# How it was run: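 Transient HepG2 transfection, GAL4-UAS reporters, NR-Gal4 chimeras; 24 h compound exposure. Readout: reporter transcripts by RT-PCR, 6-FAM primer extension, HpaI digest, capillary electrophoresis. Positive direction vs DMSO baseline.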
# [18] = biological target: Oxysterols receptor LXR-alpha (Homo sapiens) (UniProt Q13133); experiment: ATG_LXRa_TRANS: Attagene TRANS-FACTORIAL HepG2 Assay for human Liver X Receptor alpha (LXRa) (AID 2282980; active means hit-call score of the fitted dose curve at least 0.9, where 1 is the maximum); conditions: HepG2 Attagene TRANS reporter, LXRa transactivation
# How it was run: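 Transfect HepG2 with GAL4-UAS multiplex reporter constructs (TRANS format, chimeric receptor-GAL4); treat 24 h; extract RNA, reverse-transcribe, PCR-amplify, FAM-label, HpaI-digest; resolve fragments by capillary electrophoresis. Upward response vs DMSO.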
# [19] = biological target: Oxysterols receptor LXR-beta (Homo sapiens) (UniProt P55055); experiment: ATG_LXRb_TRANS: Attagene TRANS-FACTORIAL HepG2 Assay for human Liver X Receptor beta (LXRb) (AID 2282981; active means hit-call score of the fitted dose curve at least 0.9, where 1 is the maximum); conditions: HepG2 Attagene TRANS GAL4-LXRb reporter, mRNA
# How it was run: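 Readout: fluorescent reporter mRNA fragments resolved by capillary electrophoresis after RT-PCR. System: transiently transfected human HepG2, exogenous LXRb-Gal4 chimera driving GAL4-UAS reporter, 24 h dosing. Activity fitted upward against DMSO baseline.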
# [20] = biological target: Nuclear receptor subfamily 4 group A member 2 (Homo sapiens) (UniProt P43354); experiment: ATG_NURR1_TRANS: Attagene TRANS-FACTORIAL HepG2 Assay for human Nuclear Receptor Related Protein 1 (NURR1) (AID 2282985; active means hit-call score of the fitted dose curve at least 0.9, where 1 is the maximum); conditions: HepG2 Attagene TRANS reporter, mRNA readout
# How it was run: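 Read-out: reporter mRNA induction by RT-PCR plus capillary electrophoresis with fluorescence detection, after 24 h dosing of transfected HepG2 cells. Exogenous NR-Gal4 chimera activity drives GAL4-UAS reporter; activity fitted upward versus DMSO.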
# Glucocorticoid receptor (Homo sapiens), sequence (P04150 whole entry, looked up, the tested form may be a part): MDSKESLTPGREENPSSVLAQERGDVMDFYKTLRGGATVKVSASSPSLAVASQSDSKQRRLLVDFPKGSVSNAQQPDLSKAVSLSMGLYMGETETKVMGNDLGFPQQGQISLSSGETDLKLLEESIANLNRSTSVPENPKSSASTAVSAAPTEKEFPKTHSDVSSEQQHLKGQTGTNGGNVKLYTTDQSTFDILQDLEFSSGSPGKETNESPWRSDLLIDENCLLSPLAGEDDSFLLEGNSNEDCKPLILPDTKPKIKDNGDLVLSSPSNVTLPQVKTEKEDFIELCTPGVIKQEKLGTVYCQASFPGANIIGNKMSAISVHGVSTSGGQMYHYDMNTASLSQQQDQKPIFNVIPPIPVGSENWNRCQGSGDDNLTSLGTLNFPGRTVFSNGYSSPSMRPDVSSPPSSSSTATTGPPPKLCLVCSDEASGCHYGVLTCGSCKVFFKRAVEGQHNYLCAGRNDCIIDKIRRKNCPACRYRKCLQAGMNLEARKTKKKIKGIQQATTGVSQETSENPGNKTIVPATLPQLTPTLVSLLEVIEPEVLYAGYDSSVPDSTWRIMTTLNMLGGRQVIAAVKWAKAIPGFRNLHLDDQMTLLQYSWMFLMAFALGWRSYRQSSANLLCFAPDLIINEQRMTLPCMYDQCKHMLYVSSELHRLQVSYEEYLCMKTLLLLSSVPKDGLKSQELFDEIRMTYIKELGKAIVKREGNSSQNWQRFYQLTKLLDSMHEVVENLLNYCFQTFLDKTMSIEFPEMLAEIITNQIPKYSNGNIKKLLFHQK
# Cellular tumor antigen p53 (Homo sapiens), sequence (P04637 whole entry, looked up): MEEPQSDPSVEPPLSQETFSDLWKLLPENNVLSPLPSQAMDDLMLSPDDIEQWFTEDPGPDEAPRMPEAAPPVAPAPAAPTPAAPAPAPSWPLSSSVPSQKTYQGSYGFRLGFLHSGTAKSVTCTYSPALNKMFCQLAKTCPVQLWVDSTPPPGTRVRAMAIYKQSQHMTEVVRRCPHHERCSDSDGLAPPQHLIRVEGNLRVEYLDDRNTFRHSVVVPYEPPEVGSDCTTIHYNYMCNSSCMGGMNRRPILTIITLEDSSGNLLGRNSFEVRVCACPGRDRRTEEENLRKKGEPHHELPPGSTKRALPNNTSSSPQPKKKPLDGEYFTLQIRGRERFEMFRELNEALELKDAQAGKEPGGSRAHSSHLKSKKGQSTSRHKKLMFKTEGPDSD
# Bile acid receptor (Homo sapiens), sequence (Q96RI1 whole entry, looked up, the tested form may be a part): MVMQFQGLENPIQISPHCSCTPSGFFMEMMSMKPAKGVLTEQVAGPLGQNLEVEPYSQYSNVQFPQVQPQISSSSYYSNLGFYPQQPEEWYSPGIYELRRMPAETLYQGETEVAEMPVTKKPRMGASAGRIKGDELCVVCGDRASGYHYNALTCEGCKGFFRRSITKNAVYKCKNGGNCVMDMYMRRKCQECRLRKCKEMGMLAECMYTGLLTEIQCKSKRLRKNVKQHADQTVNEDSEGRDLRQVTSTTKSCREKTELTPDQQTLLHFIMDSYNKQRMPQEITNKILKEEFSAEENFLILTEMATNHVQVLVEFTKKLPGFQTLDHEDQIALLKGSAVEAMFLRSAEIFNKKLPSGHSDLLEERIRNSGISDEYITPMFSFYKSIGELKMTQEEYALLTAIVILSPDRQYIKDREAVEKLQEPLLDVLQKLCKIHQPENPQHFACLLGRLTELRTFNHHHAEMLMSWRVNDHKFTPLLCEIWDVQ
# Oxysterols receptor LXR-beta (Homo sapiens), sequence (P55055 whole entry, looked up, the tested form may be a part): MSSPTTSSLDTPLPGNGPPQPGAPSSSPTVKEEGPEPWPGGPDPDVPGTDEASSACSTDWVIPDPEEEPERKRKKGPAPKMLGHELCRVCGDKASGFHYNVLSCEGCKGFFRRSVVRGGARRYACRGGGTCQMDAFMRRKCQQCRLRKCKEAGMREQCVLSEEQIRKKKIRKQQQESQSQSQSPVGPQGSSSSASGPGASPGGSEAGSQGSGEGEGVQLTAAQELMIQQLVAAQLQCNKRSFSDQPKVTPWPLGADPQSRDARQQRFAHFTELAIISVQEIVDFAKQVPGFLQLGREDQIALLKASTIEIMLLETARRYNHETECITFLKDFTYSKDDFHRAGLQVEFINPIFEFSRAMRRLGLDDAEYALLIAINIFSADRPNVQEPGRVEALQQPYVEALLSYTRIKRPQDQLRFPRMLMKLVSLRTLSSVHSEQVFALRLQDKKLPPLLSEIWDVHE
# Transcriptional activator Myb (Homo sapiens), sequence (P10242 whole entry, looked up): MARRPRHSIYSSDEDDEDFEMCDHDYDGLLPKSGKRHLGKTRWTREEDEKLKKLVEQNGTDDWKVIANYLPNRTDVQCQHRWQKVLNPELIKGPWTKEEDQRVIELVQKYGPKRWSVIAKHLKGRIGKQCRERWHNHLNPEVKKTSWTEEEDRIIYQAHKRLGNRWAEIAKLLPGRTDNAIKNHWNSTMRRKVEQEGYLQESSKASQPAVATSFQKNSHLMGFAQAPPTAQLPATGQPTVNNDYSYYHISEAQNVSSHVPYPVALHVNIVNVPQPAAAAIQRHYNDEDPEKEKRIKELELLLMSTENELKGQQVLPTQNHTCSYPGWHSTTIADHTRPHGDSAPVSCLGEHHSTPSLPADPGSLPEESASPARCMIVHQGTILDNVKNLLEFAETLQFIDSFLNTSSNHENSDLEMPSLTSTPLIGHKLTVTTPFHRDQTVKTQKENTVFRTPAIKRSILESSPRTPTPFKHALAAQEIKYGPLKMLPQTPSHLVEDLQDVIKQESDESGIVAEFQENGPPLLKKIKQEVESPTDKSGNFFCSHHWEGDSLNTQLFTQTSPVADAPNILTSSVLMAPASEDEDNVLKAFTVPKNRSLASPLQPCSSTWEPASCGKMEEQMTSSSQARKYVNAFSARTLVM
# Myc proto-oncogene protein (Homo sapiens), sequence (P01106 whole entry, looked up): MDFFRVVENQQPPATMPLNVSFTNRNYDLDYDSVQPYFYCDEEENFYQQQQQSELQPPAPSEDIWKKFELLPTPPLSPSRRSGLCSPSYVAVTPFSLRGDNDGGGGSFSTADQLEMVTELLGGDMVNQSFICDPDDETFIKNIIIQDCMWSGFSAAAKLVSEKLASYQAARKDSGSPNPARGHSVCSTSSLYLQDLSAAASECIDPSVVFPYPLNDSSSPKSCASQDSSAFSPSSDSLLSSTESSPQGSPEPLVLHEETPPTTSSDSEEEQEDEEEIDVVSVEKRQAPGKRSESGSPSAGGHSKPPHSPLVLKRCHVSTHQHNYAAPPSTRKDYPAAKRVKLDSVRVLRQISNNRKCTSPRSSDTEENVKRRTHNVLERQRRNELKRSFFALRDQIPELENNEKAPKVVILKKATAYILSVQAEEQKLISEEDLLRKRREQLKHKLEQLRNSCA
# Oxysterols receptor LXR-alpha (Homo sapiens), sequence (Q13133 whole entry, looked up, the tested form may be a part): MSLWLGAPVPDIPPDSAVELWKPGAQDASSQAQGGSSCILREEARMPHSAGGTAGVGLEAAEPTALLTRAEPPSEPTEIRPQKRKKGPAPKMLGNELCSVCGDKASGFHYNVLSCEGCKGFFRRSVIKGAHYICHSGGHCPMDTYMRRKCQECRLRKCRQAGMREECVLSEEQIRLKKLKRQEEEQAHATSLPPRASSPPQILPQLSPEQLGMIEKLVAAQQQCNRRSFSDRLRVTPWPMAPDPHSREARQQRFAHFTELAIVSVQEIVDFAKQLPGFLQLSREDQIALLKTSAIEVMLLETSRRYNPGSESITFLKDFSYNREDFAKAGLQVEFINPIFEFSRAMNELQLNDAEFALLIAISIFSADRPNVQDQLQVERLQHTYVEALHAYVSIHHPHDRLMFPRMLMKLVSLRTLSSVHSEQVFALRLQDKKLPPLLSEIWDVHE
# Nuclear respiratory factor 1 (Homo sapiens), sequence (Q16656 whole entry, looked up): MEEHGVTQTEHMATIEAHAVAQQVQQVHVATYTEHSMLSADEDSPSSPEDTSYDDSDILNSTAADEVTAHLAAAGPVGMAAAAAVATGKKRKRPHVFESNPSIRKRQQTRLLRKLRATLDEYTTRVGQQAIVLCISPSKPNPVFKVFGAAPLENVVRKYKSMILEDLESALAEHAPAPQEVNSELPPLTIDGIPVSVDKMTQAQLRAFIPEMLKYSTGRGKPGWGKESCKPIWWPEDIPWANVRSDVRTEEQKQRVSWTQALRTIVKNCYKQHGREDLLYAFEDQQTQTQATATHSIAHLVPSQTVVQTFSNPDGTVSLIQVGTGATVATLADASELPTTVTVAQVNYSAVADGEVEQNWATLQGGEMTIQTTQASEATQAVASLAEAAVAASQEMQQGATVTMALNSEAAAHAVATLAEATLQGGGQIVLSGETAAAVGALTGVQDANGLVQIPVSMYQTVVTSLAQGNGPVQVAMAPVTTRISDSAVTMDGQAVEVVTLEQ
# human Peroxisome Proliferator-activated Receptor alpha (PPARa), PPARA (gene 5465), sequence (Q07869 whole entry, looked up, the tested form may be a part): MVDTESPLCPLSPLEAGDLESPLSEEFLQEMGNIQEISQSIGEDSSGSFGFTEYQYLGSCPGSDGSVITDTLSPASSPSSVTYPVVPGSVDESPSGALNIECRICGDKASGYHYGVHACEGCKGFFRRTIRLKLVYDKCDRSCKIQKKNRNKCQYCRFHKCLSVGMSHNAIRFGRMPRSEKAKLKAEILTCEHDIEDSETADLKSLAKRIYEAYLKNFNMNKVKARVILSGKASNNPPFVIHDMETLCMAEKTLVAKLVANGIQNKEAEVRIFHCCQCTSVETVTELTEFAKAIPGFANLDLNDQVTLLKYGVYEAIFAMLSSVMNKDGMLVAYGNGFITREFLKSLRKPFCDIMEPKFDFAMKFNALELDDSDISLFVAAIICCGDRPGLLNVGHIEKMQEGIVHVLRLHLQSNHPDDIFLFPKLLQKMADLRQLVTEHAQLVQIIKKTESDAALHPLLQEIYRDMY
smiles,measurement,setting,value
COCC(C)OCC(C)OCC(C)O (centres undefined),outcome,[1],inactive
same,outcome,[2],inactive
same,outcome,[3],inactive
same,outcome,[4],inactive
same,outcome,[5],inactive
same,outcome,[6],inactive
same,outcome,[7],inactive
same,outcome,[8],inactive
same,outcome,[9],inactive
same,outcome,[10],inactive
same,outcome,[11],inactive
same,outcome,[12],inactive
same,outcome,[13],inactive
same,outcome,[14],inactive
same,outcome,[15],inactive
same,outcome,[16],inactive
same,outcome,[17],inactive
NC(=O)c1nc(-c2cccc(-c3cc(F)ccc3OCC(F)(F)C(F)(F)F)c2)n[nH]1,outcome,[1],inactive
same,outcome,[2],inactive
same,outcome,[4],inactive
same,outcome,[5],inactive
same,outcome,[6],inactive
same,outcome,[7],inactive
same,outcome,[8],inactive
same,outcome,[9],inactive
same,AC50,[10],8.83 µM (active)
same,AC50,[11],27.4 µM (active)
same,outcome,[12],inactive
same,AC50,[13],29.7 µM (active)
same,AC50,[14],26.6 µM (active)
same,AC50,[15],35.7 µM (active)
same,AC50,[16],37 µM (active)
COc1cccc([C@H](O)C2CCN(CCc3ccc(F)cc3)CC2)c1OC,outcome,[1],inactive
same,outcome,[2],inactive
same,outcome,[4],inactive
same,outcome,[5],inactive
same,outcome,[6],inactive
same,outcome,[7],inactive
same,outcome,[8],inactive
same,outcome,[9],inactive
same,AC50,[10],140 µM (active)
same,AC50,[11],157 µM (active)
same,AC50,[12],100 µM (active)
same,outcome,[13],inactive
same,outcome,[14],inactive
same,outcome,[15],inactive
same,outcome,[16],inactive
c1ccc(C[n+]2cccc3ccccc32)cc1,outcome,[1],inactive
same,outcome,[2],inactive
same,outcome,[18],inactive
same,outcome,[19],inactive
same,outcome,[3],inactive
same,outcome,[4],inactive
same,outcome,[5],inactive
same,outcome,[6],inactive
same,outcome,[7],inactive
same,outcome,[8],inactive
same,outcome,[9],inactive
same,AC50,[10],67.9 µM (active)
same,outcome,[11],inactive
same,outcome,[12],inactive
same,outcome,[13],inactive
same,outcome,[14],inactive
same,outcome,[15],inactive
same,outcome,[16],inactive
same,outcome,[17],inactive
Cc1oc2c(NC(=O)c3c(Cl)cccc3Cl)cccc2c1C(C)(C)O,outcome,[1],inactive
same,outcome,[2],inactive
same,outcome,[18],inactive
same,outcome,[4],inactive
same,outcome,[20],inactive
same,outcome,[5],inactive
same,outcome,[6],inactive
same,outcome,[7],inactive
same,outcome,[8],inactive
same,outcome,[10],inactive
same,outcome,[11],inactive
same,AC50,[12],25.6 µM (active)
same,AC50,[13],4.29 µM (active)
same,AC50,[14],25.7 µM (active)
same,outcome,[15],inactive
same,AC50,[16],7.04 µM (active)
CC/C(=C(/CC)c1ccc(O)cc1)c1ccc(O)cc1,outcome,[1],inactive
same,outcome,[2],inactive
same,outcome,[18],inactive
same,outcome,[19],inactive
same,outcome,[3],inactive
same,outcome,[4],inactive
same,outcome,[5],inactive
same,outcome,[6],inactive
same,AC50,[7],13.9 µM (active)
same,outcome,[7],inactive
same,AC50,[8],18.6 µM (active)
same,outcome,[8],inactive
same,AC50,[10],12.7 µM (active) [middle of 4 runs]
same,outcome,[10],inactive
same,AC50,[11],16.7 µM (active) and 11.1 µM (active) and 16.6 µM (active)
same,outcome,[11],inactive
same,AC50,[12],11.1 µM (active)
same,outcome,[12],inactive
same,AC50,[13],27.1 µM (active)
same,AC50,[14],16.6 µM (active)
same,AC50,[15],32.5 µM (active)
same,AC50,[16],27.6 µM (active)
